Hits are enriched below; roughly 1.5% of the tested compounds scored in any of these assays.
CFTR F508del cor: F508del CFTR correction, initial screen, CFBE line, single point; CFBE cells, YFP halide quenching; stimulated with forskolin plus potentiator P3; % fluorescence drop versus neutral controls; activity (quench increase), % at 7.58 µM; actives 0.36% (n = 350,000); AID 720511, 2013;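 active = mean added fluorescence quench of at least 8% versus neutral control, with both replicates also reaching 8%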;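 also: cells transiently co-express mutant CFTR-F508del with the halide-sensitive YFP; corrector assay measuring rescue of mutant channel to the surface after 24 h compound exposure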
dFosB activator: activators of delta FosB homodimer, primary screen, biochemical, fluorescence polarization, TAMRA-CDK5 oligo, single point; Protein FosB (Mus musculus), P13346; actives 0.99% (n = 340,000); AID 493131, 2011; activation, % at 25 µM; purified delta FosB; percent of positive-control signal above neutral wells;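 active = mean activation above about 17%, with every replicate also reaching it, limit read from the data, passing the limit was not always enough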
Glyco luc inh: increase of ERlucT glycosylation luciferase signal, primary screen, N-linked glycosylation inhibitor project, D54 ERlucT cells, luminescence, set 2 | D54 ERlucT glycosylation luciferase reporter, 24 h; percent of 100 nM tunicamycin response | reporter increase, % at 12.5 µM | actives 0.23% (n = 360,000) | AID 588692, 2011;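 active = mean luciferase reporter signal, scaled so untreated is 0 and the glycosylation-blocking control 100, at or above a set limit in every replicate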;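 also: luciferase carries N-glycosylation sites so blocking glycosylation raises the light; 0% = median of neutral control wells and 100% = median of 100 nM tunicamycin wells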
PvdQ inh: P. aeruginosa PvdQ acylase inhibitors, primary screen, biochemical, fluorescence, plate reader and imaging, single point; PvdQ acylase [Pseudomonas aeruginosa LESB58]; purified PvdQ acylase; inhibition, % at 10 µM; actives 0.063% (n = 340,000); AID 488965, 2010; in the data active = inhibition above about 30%, passing the limit was not always enough;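 also: 0% = vehicle neutral wells and 100% = reference inhibitor wells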
RAD54 branch: inhibitors of human RAD54 branch migration, primary screen, biochemical, fluorescence, single point; RAD54 Holliday junction branch migration, FAM/BHQ fluorescence; inhibition, % at 10.4 µM; actives 0.14% (n = 360,000);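 active = mean normalized replicate activity at least 40 and at least half of replicates scoring 40 or more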;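 also: 0% = median of neutral control wells and 100% = median of positive control wells; inhibitors cause a drop in the FAM fluorescence signal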
Target sequence (Q92698 whole entry, looked up): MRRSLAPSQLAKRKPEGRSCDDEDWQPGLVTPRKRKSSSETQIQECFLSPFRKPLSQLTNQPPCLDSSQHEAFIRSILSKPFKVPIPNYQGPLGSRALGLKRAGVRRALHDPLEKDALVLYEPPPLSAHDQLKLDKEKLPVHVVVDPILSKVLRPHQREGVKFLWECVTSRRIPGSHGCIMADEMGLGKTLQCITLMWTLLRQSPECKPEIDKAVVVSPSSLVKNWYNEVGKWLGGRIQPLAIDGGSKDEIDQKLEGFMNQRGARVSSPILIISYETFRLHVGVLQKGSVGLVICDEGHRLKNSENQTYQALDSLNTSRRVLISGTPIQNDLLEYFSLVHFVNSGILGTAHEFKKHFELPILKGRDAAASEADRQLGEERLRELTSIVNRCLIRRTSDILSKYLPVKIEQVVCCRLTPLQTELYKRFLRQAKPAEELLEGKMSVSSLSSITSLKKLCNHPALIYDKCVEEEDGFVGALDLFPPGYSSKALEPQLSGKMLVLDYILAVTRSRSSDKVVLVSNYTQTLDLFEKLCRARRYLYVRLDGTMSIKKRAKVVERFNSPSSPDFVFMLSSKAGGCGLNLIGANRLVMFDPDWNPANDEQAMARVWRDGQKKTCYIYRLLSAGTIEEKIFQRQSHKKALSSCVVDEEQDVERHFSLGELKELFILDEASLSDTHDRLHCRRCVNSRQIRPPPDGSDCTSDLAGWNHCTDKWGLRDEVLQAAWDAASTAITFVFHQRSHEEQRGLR
RAD52 anneal inh: RAD52 DNA annealing inhibitors, primary screen, biochemical, FRET, single point, set 2 | actives 0.46% (n = 360,000) | inhibition, % at 18.7 µM | recombinant RAD52 DNA annealing, FRET fluorescence | AID 651710, 2012;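 active = every replicate showing at least 50% inhibition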
Active calls of the source: *; ! = not confirmed by another sample.

What do the screens show for `Cn1nc(-c2ccc(Cl)cc2)c2cc(C(=O)NCCCN3CCOCC3)sc21`?
dFosB activator: -50.4; Glyco luc inh: 33.4*; PvdQ inh: -11.0; RAD54 branch: 84.2*

Results for COc1ccc2cc1Oc1ccc(cc1)CC1c3c(cc(OC)c4c3Oc3cc5c(cc3O4)CCNC5C2)CCN1C (stereo unspecified) ?
dFosB activator: 1.9; Glyco luc inh: -13.7; PvdQ inh: -7.8; RAD54 branch: 90.9*

What do the screens show for `CC#CCOCC1CNC(=O)O1` (stereo unspecified)?
CFTR F508del cor: 17.7*; Glyco luc inh: 0.4; RAD54 branch: -1.8; RAD52 anneal inh: -3.0

How did C[C@@H]1CCCCO[C@H](CN(C)Cc2ccc(C(=O)O)cc2)[C@H](C)CN([C@H](C)CO)C(=O)c2cc(NC(=O)c3ccncc3)ccc2O1 do in these assays?
CFTR F508del cor: 2.5; RAD54 branch: 4.5; RAD52 anneal inh: 103.0*

How did CCN(CC)C(=O)CSc1nc2c(sc(=S)n2-c2ccccc2OC)c(=O)n1-c1ccccc1 do in these assays?
CFTR F508del cor: -4.5; dFosB activator: 0.4; Glyco luc inh: 1.3; PvdQ inh: -0.5; RAD54 branch: 3.7; RAD52 anneal inh: 4.7

What do the screens show for `COc1ccc(C#Cc2ccc([C@H]3[C@H]4CN(C)CCCCN4[C@H]3CO)cc2)cc1`?
CFTR F508del cor: -6.0; RAD54 branch: -2.4; RAD52 anneal inh: 51.8*

How did N#C/C(=N/Nc1ccc(OC(F)(F)F)cc1)C(N)=S do in these assays?
CFTR F508del cor: 7.8; dFosB activator: 5.0; Glyco luc inh: -7.1; PvdQ inh: -0.7; RAD52 anneal inh: -5.1

What do the screens show for `Cc1noc(C)c1NC(=O)Nc1cccc2c1O[C@@H](CN(C)C(=O)Nc1ccccc1)[C@@H](C)CN([C@H](C)CO)C2=O`?
CFTR F508del cor: -0.9; RAD54 branch: 1.0; RAD52 anneal inh: 0.2

How did Cc1ccc2c(c1)C1C3CCC(C3)C1S(=O)N2 (stereo unspecified) do in these assays?
CFTR F508del cor: -0.2; dFosB activator: -1.2; Glyco luc inh: 1.4; PvdQ inh: 56.6*; RAD52 anneal inh: -7.9

How did Nc1nc(Nc2cccc(Cl)c2)nc(NCc2ccco2)c1[N+](=O)[O-] do in these assays?
CFTR F508del cor: 0.0; dFosB activator: 58.4*; Glyco luc inh: -1.0; PvdQ inh: -7.6; RAD52 anneal inh: -39.7

Results for O=C(C[C@H]1C[C@@H]2c3cc(NS(=O)(=O)c4ccc(F)cc4)ccc3O[C@@H]2[C@H](CO)O1)N1CCCCC1 ?
CFTR F508del cor: 0.9; RAD54 branch: 0.3; RAD52 anneal inh: -12.1

What do the screens show for `COc1ccc(CC(=O)NC(c2ccccc2)c2ccc(C)cc2)c(OC)c1` (stereo unspecified)?
CFTR F508del cor: 8.0*; dFosB activator: -12.9; Glyco luc inh: -5.6; PvdQ inh: -14.4; RAD54 branch: -11.0; RAD52 anneal inh: -7.3

How did CCCCCc1ccc(OCCC[n+]2ccccc2)c(CCCCC)c1 do in these assays?
CFTR F508del cor: inconclusive; dFosB activator: -4.4; Glyco luc inh: 21.1; PvdQ inh: -4.3; RAD52 anneal inh: 44.0

What do the screens show for `Fc1ccccc1C1CCN(Cc2nc(CC3CC3)no2)C1` (stereo unspecified)?
CFTR F508del cor: 2.3; dFosB activator: -0.6; Glyco luc inh: -1.7; PvdQ inh: -13.3; RAD52 anneal inh: -11.6

What do the screens show for `COc1cccc(N=Nc2ccc(O)c3ncccc23)c1`?
CFTR F508del cor: -0.1; dFosB activator: -5.1; Glyco luc inh: -8.6; PvdQ inh: -2.6; RAD54 branch: 5.4; RAD52 anneal inh: -3.8

Results for CO[C@@H]1CN(C)C(=O)c2cc(NC(=O)Nc3cc(F)ccc3F)ccc2OC[C@H](C)N(C(=O)c2cnccn2)C[C@H]1C ?
CFTR F508del cor: -0.6; RAD54 branch: 8.5; RAD52 anneal inh: 2.5

What do the screens show for `O=C1[C@H]2[C@@H](c3ccc(F)cc3)N3C(=O)N(c4cccc(Br)c4)C(=O)[C@@]3(Cc3ccccc3)[C@H]2C(=O)N1C1CCCCC1`?
CFTR F508del cor: -0.7; dFosB activator: -5.4; Glyco luc inh: 67.2*; PvdQ inh: -10.1; RAD54 branch: 3.2; RAD52 anneal inh: -3.1

What do the screens show for `Cc1ccc(-c2ccc3c(c2)O[C@@H](CN(C)Cc2ccccn2)[C@H](C)CN([C@@H](C)CO)S3(=O)=O)cc1`?
CFTR F508del cor: 2.8; RAD54 branch: 1.4; RAD52 anneal inh: 19.4

How did Cc1ccc2nc(-c3cccc(N)c3)oc2c1 do in these assays?
CFTR F508del cor: 1.1; dFosB activator: -2.3; Glyco luc inh: -17.9; PvdQ inh: 3.7; RAD52 anneal inh: 4.2

What do the screens show for `C[C@@H]1CCCCO[C@@H](CN(C)Cc2ccc(C(F)(F)F)cc2)[C@@H](C)CN([C@@H](C)CO)C(=O)c2cc(NS(C)(=O)=O)ccc2O1`?
CFTR F508del cor: 0.9; RAD54 branch: -4.9

How did CCC(=O)Nc1ccc2c(c1)OC[C@@H](C)N(Cc1cccnc1)C[C@H](C)[C@@H](OC)CN(C)C2=O do in these assays?
CFTR F508del cor: 2.2; RAD54 branch: -10.9; RAD52 anneal inh: 6.5

Results for O=C(COc1ccc(C(=O)c2ccccc2)cc1)NCc1ccc(F)cc1 ?
dFosB activator: 5.6; Glyco luc inh: 28.7*; PvdQ inh: -1.9

How did COc1cccc(-c2ccc(C3[C@H]4CNC[C@@H]3N4Cc3ccc(F)cc3)cc2)c1 (stereo partly specified) do in these assays?
CFTR F508del cor: -0.6; RAD52 anneal inh: 19.9

Results for COc1ccc(Cn2c(=O)[nH]c3cc(C(=O)NC4CCN(Cc5ccccc5)CC4)ccc32)cc1 ?
CFTR F508del cor: -2.3; dFosB activator: -8.5; Glyco luc inh: -7.5; PvdQ inh: -7.9; RAD54 branch: 1.2; RAD52 anneal inh: -12.5

How did C#CCOCCOCCOCCNc1nc(N2CCN(C(=O)[C@H](Cc3ccc(O)cc3)n3cc([C@@H](N)CC(C)C)nn3)CC2)nc(N2CCN(C(=O)[C@H](Cc3cc4ccccc4[nH]3)n3cc([C@@H](N)CC(C)C)nn3)CC2)n1 do in these assays?
CFTR F508del cor: -0.5; RAD52 anneal inh: 6.2

Results for COc1cc2c(cc1OC)C(=O)N1[C@H]3c4cc(Cl)ccc4OC[C@@H]3[C@H](c3ccccc3)[C@]1(C)C(=O)N2 ?
CFTR F508del cor: -4.7; dFosB activator: -6.2; Glyco luc inh: 45.2*; PvdQ inh: 5.1; RAD54 branch: -2.8; RAD52 anneal inh: -6.9

What do the screens show for `O=C(Nc1ccccc1N1CCOCC1)c1ccc2nc[nH]c2c1`?
dFosB activator: -0.6; Glyco luc inh: 26.6*; PvdQ inh: 5.2; RAD54 branch: 8.5; RAD52 anneal inh: -15.1

How did C[C@@H]1CN([C@H](C)CO)C(=O)c2cc(NC(=O)c3ccncc3)ccc2O[C@H]1CN(C)Cc1ccc(C(=O)Nc2ccccc2N)cc1 do in these assays?
CFTR F508del cor: -1.6; RAD52 anneal inh: 4.3
